“And” between values parts separate entries of the source, which are not always exact repeats. Equal entries are not always repeated. Inconclusive results are not listed. Entries that show only a call come without a potency. The source made the active and inactive calls. Calls come from the whole dose curve; as a rule, active = well fitted cell-killing curve with a large enough effect; inconclusive = small, poorly fitted or top-dose-only effect; inactive = flat fitted curve, though single readings scatter.
Potency is the fitted concentration of half-maximal effect.

The nature of the experiment: qHTS of pediatric cancer cell lines to identify multiple opportunities for drug repurposing: Primary screen for BT-12 cells (AID 1347101). Note: nearly all actives have a fitted effect of over 25% in size. The note with it: BT-12 viability, CellTiter-Glo luminescence, 48 h; series mostly up to 57.3 µM. The method in brief:
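Cells (500-1,000/well) rested 5 h, then received compounds for 48 h; metabolically active cells were measured by CellTiter-Glo luminescence. Final concentrations spanned up to 46 µM (MIPE, 11-point) or 0.59 nM-46 µM (NPC, 8-point) in primary screens, 11-point in follow-ups.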
On the technique in general: In qHTS, concentration-response curves come from the screen itself.
`CCCOc1ccc2nc(NC(=O)OC)[nH]c2c1`: the Potency was 123 nM (active) and 30.6 nM (active).
With `CCc1nc(N)nc(N)c1-c1ccc(Cl)cc1`, the Potency was 8.71 µM (active) and 10.9 µM (active).
To `Cc1ncc([N+](=O)[O-])n1CC(C)O` (stereo not drawn) belongs “inactive”.
To `O=c1oc2cc(O)ccc2s1` belongs “inactive”; to `CCOC(=O)C1=C[C@@H](OC(CC)CC)[C@H](NC(C)=O)[C@@H](N)C1`, “inactive”.
As to `Cc1cccc(-c2[nH]ncc2-c2ccc3ncccc3n2)n1`, the Potency entry was “inactive”.
The same measure for `Cc1nccn1CC1CCc2c(c3ccccc3n2C)C1=O` (stereo not drawn): “inactive”; for `Cc1cc(O)c2c(c1)C(=O)c1cc(O)cc(O)c1C2=O`: “inactive”.
To `N=C(N=C(N)N)N1CCOCC1` belongs “inactive”; to `CCC(C)(Oc1ccc(C2(c3ccc(OC(C)(CC)C(=O)O)cc3)CCCCC2)cc1)C(=O)O` (stereo not drawn), “inactive”; to `Cc1nc(-c2ccc(OCC(C)C)c(C#N)c2)sc1C(=O)O`, “inactive”.
To `Cn1c(NCCN(CCO)CCCc2ccc([N+](=O)[O-])cc2)cc(=O)n(C)c1=O` belongs “inactive”; to `C=C(c1ccc(C(=O)O)cc1)c1cc2c(cc1C)C(C)(C)CCC2(C)C`, “inactive”.
For `Cc1c(OCC(F)(F)F)ccnc1CS(=O)c1nc2ccccc2[nH]1` (stereo not drawn), the Potency entry was “inactive”.
To `S=c1nc[nH]c2nc[nH]c12` belongs 15.5 µM (active) and 24.3 µM (active); to `O=C1c2c(O)cc(O)cc2OC(c2ccc(O)c(O)c2)C1O` (stereo not drawn), “inactive”.
To `Cc1ccc(Nc2nccc(N(C)c3ccc4c(C)n(C)nc4c3)n2)cc1S(N)(=O)=O` belongs 12.3 µM (active) and 15.3 µM (active).
To `C[C@H](Cn1cnc2c(N)ncnc21)OCP(=O)(O)O` belongs “inactive”.

Source of the values: PubChem BioAssay (NCATS).
